The text below walks through data of PubChem BioAssay (EPA / NIEHS).

Molecules are shown by their SMILES. “And” between values parts separate entries of the source, which are not always exact repeats. Equal entries are not always repeated. Records with an inconclusive call do not appear. More than one record can exist for a structure, and the calls need not agree. The source made the active and inactive calls. Rule for the calls, unless noted: active = hit-call score of the fitted dose curve at least 0.9, where 1 is the maximum; inactive = score below 0.9.

Test [1] has as its target Bile acid receptor (Homo sapiens) (UniProt Q96RI1). Put plainly: ATG_FXR_TRANS: Attagene TRANS-FACTORIAL HepG2 Assay for Farnesoid X Receptor (FXR) (AID 2282979; active = hit-call score of the fitted dose curve at least 0.9, where 1 is the maximum;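 note: hits raise reporter mRNA above DMSO so AC50 marks FXR activation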). Conditions: HepG2 Attagene TRANS FXR-GAL4 reporter transcription. In a few lines:
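HepG2 cells were transiently transfected with GAL4-UAS reporters driven by chimeric NR-Gal4 proteins and dosed for 24 h. Reporter mRNA was quantified by RT-PCR, fluorescent labelling, HpaI digestion and capillary electrophoresis, with gain of signal scored versus DMSO.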

The target of test [2] is Oxysterols receptor LXR-alpha (Homo sapiens) (UniProt Q13133). Briefly: ATG_LXRa_TRANS: Attagene TRANS-FACTORIAL HepG2 Assay for human Liver X Receptor alpha (LXRa) (AID 2282980; active = hit-call score of the fitted dose curve at least 0.9, where 1 is the maximum). Conditions: HepG2 Attagene TRANS reporter, LXRa transactivation. In a few lines:
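HepG2 cells transiently transfected with GAL4-UAS reporter units for chimeric NR-Gal4 proteins, exposed to chemicals for 24 h. Reporter mRNA quantified by RT-PCR and capillary electrophoresis; gain of signal fitted relative to DMSO.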

Test [3] addresses Hepatocyte nuclear factor 4-alpha (Homo sapiens) (UniProt P41235). Briefly: ATG_HNF4a_TRANS: Attagene TRANS-FACTORIAL HepG2 Assay for human Hepatocyte Nuclear Factor 4 alpha (HNF4a) (AID 2282982; active = hit-call score of the fitted dose curve at least 0.9, where 1 is the maximum). Conditions: HepG2 HNF4a transactivation reporter, mRNA readout. In a few lines: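 In this trans-factorial format, a chimeric HNF4a-GAL4 fusion drives a GAL4-UAS reporter in transfected HepG2 liver cells. After 24 h treatment, reporter mRNA induction is measured by RT-PCR with capillary electrophoresis, relative to DMSO.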

Test [4] in a line: ATG_M_06_TRANS: Attagene TRANS-FACTORIAL HepG2 Assay for M06 Transcription Factor (Internal Marker) (AID 2282983; active = hit-call score of the fitted dose curve at least 0.9, where 1 is the maximum). Conditions: HepG2 Attagene TRANS M06 internal marker reporter. In a few lines:
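mRNA levels of a reporter transcript, quantified as FAM fluorescence on capillary electrophoresis, served as readout. HepG2 cells expressing exogenous GAL4-chimera reporter constructs were exposed for 24 h. Gain of signal over DMSO was evaluated.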

The nature of test [5]: ATG_M_32_TRANS: Attagene TRANS-FACTORIAL HepG2 Assay for M32 Transcription Factor (Internal Marker) (AID 2282984; active = hit-call score of the fitted dose curve at least 0.9, where 1 is the maximum;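 note: transcript level of a background control reporter unit measured by RT-PCR and capillary electrophoresis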). Conditions: HepG2 Attagene TRANS M32 internal marker reporter. In short, it runs like this:
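After 24 h dosing of transfected HepG2 cells, total RNA was reverse-transcribed, reporter sequences PCR-amplified, 6-FAM labelled by primer extension and HpaI-digested before capillary electrophoresis. Signal increase over DMSO was fitted.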

Test [6] deals with Nuclear receptor subfamily 4 group A member 2 (Homo sapiens) (UniProt P43354). Briefly: ATG_NURR1_TRANS: Attagene TRANS-FACTORIAL HepG2 Assay for human Nuclear Receptor Related Protein 1 (NURR1) (AID 2282985; active = hit-call score of the fitted dose curve at least 0.9, where 1 is the maximum). Conditions: HepG2 Attagene TRANS reporter, mRNA readout. In short, it runs like this: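 Chimeric NR-Gal4 fusion activity measured in HepG2 after 24 h treatment. Reporter transcripts detected by RT-PCR and capillary electrophoresis fluorescence; positive-direction curve fitting against DMSO.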

For test [7], the target named is Transcriptional activator Myb (Homo sapiens) (UniProt P10242). Briefly: ATG_Myb_CIS: Attagene CIS-FACTORIAL HepG2 Assay for human Myeloblastosis (Myb) Proto-Oncogene Transcription Factor (AID 2282986). Conditions: HepG2 Attagene CIS-FACTORIAL Myb reporter transcription; actives raise or lower the signal. In a few lines:
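In this HepG2 transient-transfection format, cis-regulated reporter mRNA is quantified 24 h post-dosing by RT-PCR with capillary electrophoresis, fitted bidirectionally to DMSO baseline.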

The target of test [8] is Nuclear respiratory factor 1 (Homo sapiens) (UniProt Q16656). Put plainly: ATG_NRF1_CIS: Attagene CIS-FACTORIAL HepG2 Assay for human Nuclear Respiratory Factor 1 (NRF1) Orphan Gene (AID 2282987). Conditions: HepG2 NRF1 cis-element reporter, Attagene multiplex; actives raise or lower the signal. In a few lines: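 Using DMSO as baseline, gain- or loss-of-signal was fitted for reporter mRNA levels in HepG2 cells transiently transfected with cis-regulated reporter units. Samples were taken 24 h after dosing and read by RT-PCR with capillary electrophoresis.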

The nature of test [9]: ATG_NFI_CIS: Attagene CIS-FACTORIAL HepG2 Assay for human Nuclear Factor I (NFI) (AID 2282989). Conditions: HepG2 cis-regulatory reporter, NFI response element transcription; actives raise or lower the signal. In short, it runs like this: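 Cells: human liver HepG2, transiently transfected with promoter-regulated reporter transcription units. Exposure 24 h. Detection: fluorescent RT-PCR products separated by capillary electrophoresis, normalised to DMSO negative control.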

Test [10] has as its target Myc proto-oncogene protein (Homo sapiens) (UniProt P01106). Put plainly: ATG_Myc_CIS: Attagene CIS-FACTORIAL HepG2 Assay for human Myelocytomatosis (Myc) Proto-Oncogene Transcription Factor (AID 2282990). Conditions: HepG2, Attagene cis-reporter transcription factor activity; actives raise or lower the signal. In a few lines: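 DMSO-normalised, bidirectionally fitted reporter mRNA signal. HepG2 cells transfected with cis reporter constructs, treated 24 h; transcripts detected by RT-PCR, 6-FAM primer extension and CE.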

Test [11] can be described thus: ATG_NF_kB_CIS: Attagene CIS-FACTORIAL HepG2 Assay for human Nuclear Factor Kappa B (NF-kB) (AID 2282991). Conditions: HepG2 Attagene cis-factorial NF-kB reporter mRNA; actives raise or lower the signal. In short, it runs like this: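 Endpoint from a 52-component multiplexed HepG2 reporter panel: cis-regulated transcription units transiently transfected, 24 h dosing, reporter mRNA quantified by RT-PCR and capillary electrophoresis, scored as increase or decrease against DMSO.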

Test [12] is described as follows: ATG_NRF2_ARE_CIS: Attagene CIS-FACTORIAL HepG2 Assay for human Nuclear Factor Erythroid 2 Related Factor 2 (NFR2) response to Antioxidant Response Elements (ARE) (AID 2282992). Conditions: HepG2 Attagene ARE/NRF2 reporter, transcription factor activity; actives raise or lower the signal. In short, it runs like this:
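Endogenous transcription factor activity read out as reporter transcript levels (RT-PCR plus capillary electrophoresis, fluorescence) in transiently transfected HepG2 cells. Measured at 24 h after dosing; gain or loss of signal fitted versus DMSO.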

A short description of test [13]: ATG_Oct_MLP_CIS: Attagene CIS-FACTORIAL HepG2 Assay for human Octamer-Binding Transcription Factor (Oct) (AID 2282993). Conditions: HepG2 Attagene cis-factorial Oct reporter, mRNA; actives raise or lower the signal. In short, it runs like this:
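HepG2, transient MRTU transfection, cis promoter elements; 24 h dosing; RT-PCR/CE fluorescence read-out of reporter mRNA; fit both directions vs DMSO.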

Test [14] deals with Cellular tumor antigen p53 (Homo sapiens) (UniProt P04637). Briefly: ATG_p53_CIS: Attagene CIS-FACTORIAL HepG2 Assay for human p53 Transcription Factor (AID 2282994). Conditions: HepG2 p53 cis-element reporter, Attagene mRNA; actives raise or lower the signal. In short, it runs like this:
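Endogenous p53 activity read in transiently transfected HepG2 from a cis-element-driven reporter transcript after 24 h exposure. RNA reverse-transcribed, PCR-amplified, fluorescently labelled and sized by capillary electrophoresis; gain or loss fitted against DMSO baseline.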

A short description of test [15]: BSK_3C_TissueFactor: BioMAP Diversity Plus: 3C Assay for Tissue Factor Biomarker Activity (AID 2282997). Conditions: BioMAP 3C HUVEC, tissue factor biomarker readout; actives raise or lower the signal. In a few lines: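 Tissue Factor measured by ELISA, 24 h after treatment of primary HUVEC in the BioMAP 3C setting.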
Test [16] is described as follows: BSK_3C_uPAR: BioMAP Diversity Plus: 3C Assay for Urokinase-type plasminogen activator receptor (uPAR) Biomarker Activity (AID 2282998). Conditions: BioMAP 3C HUVEC, uPAR biomarker ELISA; actives raise or lower the signal. In short, it runs like this:
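A multiplexed primary-cell system built on human umbilical vein endothelium was used, with chemical present for 24 h before reading. Cell-surface uPAR was detected by ELISA; signal change in either direction counted against DMSO.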

Test [17] is described as follows: BSK_3C_VCAM1: BioMAP Diversity Plus: 3C Assay for Vascular cell adhesion molecule 1 (VCAM1) Biomarker Activity (AID 2282999). Conditions: BioMAP 3C HUVEC, VCAM1 ELISA, cytokine-stimulated; actives raise or lower the signal. In short, it runs like this: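 Vascular primary endothelium (human umbilical vein) was exposed to chemicals and assayed 24 h later. VCAM-1 levels came from ELISA, with DMSO serving as baseline for bidirectional fitting.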
(In general: In an ELISA, binding on a coated surface is turned into a signal by an enzyme label.)

Test [18] is described as follows: BSK_4H_Eotaxin3: BioMAP Diversity Plus: 4H Assay for Eotaxin 3 Biomarker Activity (AID 2283000).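 For outcome: CCL26 protein level quantified by ELISA in parallel with SRB cytotoxicity check.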 Conditions: primary human endothelial cells (HUVEC); actives raise or lower the signal. In a few lines:
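Eotaxin-3 (CCL26) levels were measured by ELISA in HUVEC primary cultures 24 h post-dosing. Gain or loss of signal was fitted in both directions, with DMSO serving as baseline and negative control.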

For test [19], the target named is Glucocorticoid receptor (Homo sapiens) (UniProt P04150). Briefly: ATG_GR_TRANS: Attagene TRANS-FACTORIAL HepG2 Assay for human Glucocorticoid Receptor (GR) (AID 2282978; active = hit-call score of the fitted dose curve at least 0.9, where 1 is the maximum;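 note: activators score as hits since higher reporter transcript over DMSO is fitted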). Conditions: HepG2 Attagene TRANS GR reporter, mRNA transcription. In a few lines: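 Exogenous NR-GAL4 fusion activity was assessed through induced GAL4-UAS reporter transcripts in transfected human HepG2 cells, quantified after 24 h by RT-PCR and fluorescent capillary electrophoresis with DMSO as baseline.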
Sequence of Glucocorticoid receptor (Homo sapiens) (P04150 whole entry, looked up, the tested form may be a part): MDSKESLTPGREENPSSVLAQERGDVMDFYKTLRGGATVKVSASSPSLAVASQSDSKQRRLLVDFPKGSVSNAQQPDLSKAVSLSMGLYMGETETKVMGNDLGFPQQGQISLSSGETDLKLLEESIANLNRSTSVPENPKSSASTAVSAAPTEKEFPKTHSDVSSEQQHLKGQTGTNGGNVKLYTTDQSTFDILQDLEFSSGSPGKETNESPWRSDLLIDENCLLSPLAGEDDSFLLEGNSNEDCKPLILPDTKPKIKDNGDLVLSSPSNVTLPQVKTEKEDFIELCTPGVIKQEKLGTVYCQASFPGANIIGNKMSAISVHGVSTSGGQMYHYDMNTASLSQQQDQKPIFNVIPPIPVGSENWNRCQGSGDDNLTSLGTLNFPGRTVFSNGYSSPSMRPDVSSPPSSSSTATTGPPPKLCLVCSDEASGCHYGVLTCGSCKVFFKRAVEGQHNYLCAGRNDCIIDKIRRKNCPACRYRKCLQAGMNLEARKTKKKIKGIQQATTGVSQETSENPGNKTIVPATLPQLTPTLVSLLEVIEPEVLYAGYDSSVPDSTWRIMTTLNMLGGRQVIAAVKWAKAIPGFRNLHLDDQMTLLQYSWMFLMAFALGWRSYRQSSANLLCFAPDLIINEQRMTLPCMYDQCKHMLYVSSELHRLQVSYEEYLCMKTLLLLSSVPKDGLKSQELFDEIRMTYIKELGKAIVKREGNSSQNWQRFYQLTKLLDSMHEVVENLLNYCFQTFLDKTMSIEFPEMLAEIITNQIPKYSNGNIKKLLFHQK

Sequence of Bile acid receptor (Homo sapiens) (Q96RI1 whole entry, looked up, the tested form may be a part): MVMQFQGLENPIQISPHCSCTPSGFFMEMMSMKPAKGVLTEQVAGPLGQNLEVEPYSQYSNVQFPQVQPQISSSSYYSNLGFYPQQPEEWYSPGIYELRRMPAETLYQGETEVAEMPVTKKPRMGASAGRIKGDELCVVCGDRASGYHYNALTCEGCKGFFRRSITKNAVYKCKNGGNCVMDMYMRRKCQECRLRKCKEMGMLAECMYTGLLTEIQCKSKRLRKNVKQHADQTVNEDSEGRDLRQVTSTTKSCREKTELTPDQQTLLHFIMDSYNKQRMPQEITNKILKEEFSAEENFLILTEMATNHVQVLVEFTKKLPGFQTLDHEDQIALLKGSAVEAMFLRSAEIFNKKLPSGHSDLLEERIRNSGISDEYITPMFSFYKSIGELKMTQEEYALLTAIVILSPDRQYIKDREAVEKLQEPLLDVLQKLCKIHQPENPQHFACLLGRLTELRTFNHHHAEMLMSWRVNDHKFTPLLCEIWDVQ
Sequence of Myc proto-oncogene protein (Homo sapiens) (P01106 whole entry, looked up): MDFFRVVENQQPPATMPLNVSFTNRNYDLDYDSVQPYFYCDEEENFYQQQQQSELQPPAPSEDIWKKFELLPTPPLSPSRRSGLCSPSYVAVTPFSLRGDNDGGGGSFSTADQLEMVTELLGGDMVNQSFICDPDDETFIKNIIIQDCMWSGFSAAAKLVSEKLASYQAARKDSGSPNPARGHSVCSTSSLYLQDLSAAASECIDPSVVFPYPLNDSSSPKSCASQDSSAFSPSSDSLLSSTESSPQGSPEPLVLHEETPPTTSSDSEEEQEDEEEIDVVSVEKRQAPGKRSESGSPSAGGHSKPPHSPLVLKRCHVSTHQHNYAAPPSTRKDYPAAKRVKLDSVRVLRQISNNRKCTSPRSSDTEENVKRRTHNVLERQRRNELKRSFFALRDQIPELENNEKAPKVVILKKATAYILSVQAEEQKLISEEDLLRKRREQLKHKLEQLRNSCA
Sequence of Nuclear respiratory factor 1 (Homo sapiens) (Q16656 whole entry, looked up): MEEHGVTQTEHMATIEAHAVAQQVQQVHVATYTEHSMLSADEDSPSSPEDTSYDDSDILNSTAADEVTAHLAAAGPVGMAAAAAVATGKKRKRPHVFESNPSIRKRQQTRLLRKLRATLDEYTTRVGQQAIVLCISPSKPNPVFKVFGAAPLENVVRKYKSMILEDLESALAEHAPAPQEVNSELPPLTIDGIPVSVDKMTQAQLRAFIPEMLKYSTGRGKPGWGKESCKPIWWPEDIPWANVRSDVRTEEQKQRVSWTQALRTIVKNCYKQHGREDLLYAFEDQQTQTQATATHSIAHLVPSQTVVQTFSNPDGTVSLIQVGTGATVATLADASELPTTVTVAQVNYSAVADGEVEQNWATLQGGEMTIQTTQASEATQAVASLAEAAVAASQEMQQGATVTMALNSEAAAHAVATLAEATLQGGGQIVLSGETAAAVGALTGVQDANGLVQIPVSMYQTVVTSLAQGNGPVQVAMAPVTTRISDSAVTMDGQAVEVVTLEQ
Sequence of Oxysterols receptor LXR-alpha (Homo sapiens) (Q13133 whole entry, looked up, the tested form may be a part): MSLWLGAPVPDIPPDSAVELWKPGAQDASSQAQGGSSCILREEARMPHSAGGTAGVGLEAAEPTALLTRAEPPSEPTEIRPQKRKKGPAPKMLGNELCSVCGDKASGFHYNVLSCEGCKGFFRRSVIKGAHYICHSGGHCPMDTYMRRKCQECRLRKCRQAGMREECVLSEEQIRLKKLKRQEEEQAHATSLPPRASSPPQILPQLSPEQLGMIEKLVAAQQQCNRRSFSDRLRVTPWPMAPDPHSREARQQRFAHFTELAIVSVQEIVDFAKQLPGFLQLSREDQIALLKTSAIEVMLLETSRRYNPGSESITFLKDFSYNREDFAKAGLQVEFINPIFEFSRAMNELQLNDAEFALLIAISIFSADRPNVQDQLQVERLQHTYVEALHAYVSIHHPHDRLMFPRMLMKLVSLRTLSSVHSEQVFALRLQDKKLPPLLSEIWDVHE
Sequence of Hepatocyte nuclear factor 4-alpha (Homo sapiens) (P41235 whole entry, looked up, the tested form may be a part): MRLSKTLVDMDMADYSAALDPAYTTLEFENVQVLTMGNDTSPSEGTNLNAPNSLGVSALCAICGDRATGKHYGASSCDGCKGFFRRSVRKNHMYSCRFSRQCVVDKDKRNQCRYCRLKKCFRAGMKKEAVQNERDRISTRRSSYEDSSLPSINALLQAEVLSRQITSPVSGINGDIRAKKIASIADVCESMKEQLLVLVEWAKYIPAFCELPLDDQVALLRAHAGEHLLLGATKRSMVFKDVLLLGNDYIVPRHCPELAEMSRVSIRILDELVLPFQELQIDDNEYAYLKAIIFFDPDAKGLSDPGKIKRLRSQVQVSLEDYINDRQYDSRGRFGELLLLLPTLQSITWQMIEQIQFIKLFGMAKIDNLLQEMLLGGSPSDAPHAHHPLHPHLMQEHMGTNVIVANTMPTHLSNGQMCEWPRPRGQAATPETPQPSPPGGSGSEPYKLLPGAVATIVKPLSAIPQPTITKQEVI
Sequence of Cellular tumor antigen p53 (Homo sapiens) (P04637 whole entry, looked up): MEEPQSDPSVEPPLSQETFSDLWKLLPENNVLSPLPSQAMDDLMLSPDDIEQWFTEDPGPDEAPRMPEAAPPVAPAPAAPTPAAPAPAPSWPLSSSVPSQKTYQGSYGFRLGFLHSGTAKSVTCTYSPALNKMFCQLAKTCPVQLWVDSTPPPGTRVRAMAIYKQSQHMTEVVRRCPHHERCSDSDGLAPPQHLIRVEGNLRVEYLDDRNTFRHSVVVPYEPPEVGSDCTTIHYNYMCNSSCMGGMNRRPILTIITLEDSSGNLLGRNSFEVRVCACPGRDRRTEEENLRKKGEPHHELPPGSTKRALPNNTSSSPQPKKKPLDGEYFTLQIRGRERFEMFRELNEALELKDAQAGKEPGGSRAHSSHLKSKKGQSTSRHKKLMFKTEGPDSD
Sequence of Nuclear receptor subfamily 4 group A member 2 (Homo sapiens) (P43354 whole entry, looked up, the tested form may be a part): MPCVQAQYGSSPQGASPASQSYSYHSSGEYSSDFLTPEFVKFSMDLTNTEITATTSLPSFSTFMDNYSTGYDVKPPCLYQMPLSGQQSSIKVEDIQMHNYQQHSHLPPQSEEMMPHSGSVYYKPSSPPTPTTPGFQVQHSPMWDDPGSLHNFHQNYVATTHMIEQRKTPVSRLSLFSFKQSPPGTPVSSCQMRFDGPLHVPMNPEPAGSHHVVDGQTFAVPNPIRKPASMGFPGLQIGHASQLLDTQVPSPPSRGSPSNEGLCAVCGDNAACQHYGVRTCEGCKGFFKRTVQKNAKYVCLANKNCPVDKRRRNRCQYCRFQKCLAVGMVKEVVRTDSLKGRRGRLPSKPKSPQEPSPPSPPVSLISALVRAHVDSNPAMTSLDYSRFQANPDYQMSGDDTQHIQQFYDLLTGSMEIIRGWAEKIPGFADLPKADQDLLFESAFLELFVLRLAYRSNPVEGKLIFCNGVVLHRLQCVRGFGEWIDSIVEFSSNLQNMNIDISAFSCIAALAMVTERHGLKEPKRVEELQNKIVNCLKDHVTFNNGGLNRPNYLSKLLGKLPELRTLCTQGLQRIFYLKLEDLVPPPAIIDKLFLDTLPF
Sequence of Transcriptional activator Myb (Homo sapiens) (P10242 whole entry, looked up): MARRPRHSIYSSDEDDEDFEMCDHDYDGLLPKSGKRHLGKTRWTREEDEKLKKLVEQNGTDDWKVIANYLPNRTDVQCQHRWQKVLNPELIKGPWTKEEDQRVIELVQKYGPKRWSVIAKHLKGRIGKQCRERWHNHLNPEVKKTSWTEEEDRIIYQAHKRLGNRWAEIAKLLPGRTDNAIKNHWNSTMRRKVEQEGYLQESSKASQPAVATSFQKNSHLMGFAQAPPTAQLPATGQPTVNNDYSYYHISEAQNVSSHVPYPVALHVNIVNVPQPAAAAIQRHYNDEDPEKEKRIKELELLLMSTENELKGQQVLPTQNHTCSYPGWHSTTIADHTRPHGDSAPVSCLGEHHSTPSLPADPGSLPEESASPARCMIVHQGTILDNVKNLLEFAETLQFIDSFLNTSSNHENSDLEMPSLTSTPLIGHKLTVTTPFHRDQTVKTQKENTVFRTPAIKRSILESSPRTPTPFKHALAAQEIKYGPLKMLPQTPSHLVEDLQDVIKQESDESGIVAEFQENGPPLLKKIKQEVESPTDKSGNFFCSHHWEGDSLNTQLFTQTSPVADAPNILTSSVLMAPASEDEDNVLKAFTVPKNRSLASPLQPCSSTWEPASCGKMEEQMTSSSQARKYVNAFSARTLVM

As a reminder, the AC50 is the concentration giving half of the maximal activity seen. Turning to `O=C(Nc1ccc(Cl)cc1)Nc1ccc(Cl)c(Cl)c1`, the compound was called inactive in test [1], in [2], in test [3], in test [4], in test [5] and in test [6]. Moreover, the call in [7], in [8], in test [9], in test [10], in [11] and in test [14] was inactive. In test [15], the result was inactive. The AC50 in [12] is 6.66 µM (active); in [13], 5.12 µM (active); in [16] it was 1.89 µM (active); in test [17], 3.5 µM (active); in test [18], 2.4 µM (active).
For `CCCCOC(=O)CC(CC(=O)OCCCC)(OC(C)=O)C(=O)OCCCC`, the compound was classed as inactive in [1], in test [3], in test [4], in test [5], in test [6] and in [7]. Besides, the outcome in test [8], in test [10], in [11], in test [12], in [13] and in test [14] was inactive. Besides, the outcome in test [15], in [16], in test [17] and in test [18] was inactive.
For the compound `OC12N=C(c3ccccc3)SC1Cc1cc(Cl)ccc12` (stereo not drawn), the call in [1], in [2], in test [3], in test [5], in test [6] and in test [7] was inactive. Further, the outcome in [8], in test [10], in test [13], in [14], in test [16] and in test [17] was inactive. Also, the values for the AC50 in test [12], in test [15] and in test [18] were 3.75 µM (active), 5.1 µM (active) and 20 µM (active), respectively.
For the compound `O=c1[nH]sc2ccccc12`, the call in test [1], in test [3], in test [4], in test [7], in [8] and in test [10] was inactive. Moreover, the call in test [11] and in test [13] was inactive. Further, the AC50 in test [12] was 6.26 µM (active); in [14], 42.6 µM (active); in test [15], 8.49 µM (active); in [16], 15 µM (active); in [17] it was 8.74 µM (active); in [18], 8.99 µM (active).
Turning to `O=C(O)Cc1cc(I)c(Oc2ccc(O)c(I)c2)c(I)c1`, the compound was classed as inactive in test [19], in test [1], in test [2], in [3], in [4] and in test [5]. The outcome in test [7], in [8], in test [10], in [11], in test [13] and in [14] was inactive. The outcome in test [15], in test [16] and in [17] was inactive. Besides, the AC50 is 82 µM (active) and 100 µM (active) in test [6]; 159 µM (active) in test [8]; 70 µM (active) [middle of 4 runs] in test [12]; 35.7 µM (active) and 100 µM (active) in [13]; 25.9 µM (active) and 26.4 µM (active) and 9.57 µM (active) in test [14]; 31.3 µM (active) in test [18].
In the case of `CCCOC(=O)c1cc(O)c(O)c(O)c1`, the compound was called inactive in [1], in [3], in [4], in [6], in [7] and in test [8]. The outcome in test [10], in [13], in [14], in test [15], in test [16] and in test [17] was inactive. In addition, the outcome in test [18] was inactive. In addition, in [12], the AC50 is 5.91 µM (active).
